# From the supplement of paper PMC3484114
# ± gives the standard deviation.
# Tested on: OVCAR-3-derived ovarian cancer stem-like cells (spheroids)
# Assay: cell growth relative to untreated control; higher = more growth (less inhibition)
# Conditions: 2.29 µM; 96 h
# Method in brief: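 OVCAR-3 spheroid-derived stem-like cells were trypsin-dissociated, seeded at 50,000 cells/mL in stem cell medium in ultra-low attachment 96-well plates and preincubated 24 h. Compounds were then added at 2.29 uM for 96 h at 37°C, 5% CO2, in 4 replicate wells. Viability was read as TOX8 resazurin fluorescence (ex 560/em 590 nm) after 4 h. Percent growth was calculated relative to untreated wells after blank subtraction and Grubbs outlier removal.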
row,Structure (SMILES),cell growth
1,Cn1c(=O)c2nc3sc4c(n3c2n(C)c1=O)C(=O)c1ccccc1C4=O,115 ± 20%
2,C=C1C(=O)C23CC[C@@H]4C(C)(C(=O)OC)CCCC4(C)[C@@H]2CCC1(O)C3 (some centres undefined),13 ± 5.5%
3,CCOC(=O)/C(=C/c1ccc(N(C)C)cc1)N(CC)CC,85 ± 9.3%
4,CCCCC(/C=N/N=C(N)N)CC.Cc1cc(O)c(C(C)C)cc1S(=O)(=O)O,91.8 ± 17%
5,C[C@H](CSC(=O)c1ccccc1)C(=O)N1c2ccccc2C[C@H]1C(=O)O,90.9 ± 9.5%
6,CCOC(=O)Nc1nc2ccc(Cn3cccc3)cc2[nH]1,127 ± 20%
7,CCOc1ccccc1NC(=O)CC1Sc2ccccc2NC1=O (centres undefined),70.6 ± 14%
8,Cc1cc(Cl)ccc1N1C(=O)C(=O)C(c2nc3ccccc3o2)C(=O)C1=O,134 ± 53%
9,CON(C)C(=O)C1CCCO1 (centres undefined),79.4 ± 11%
10,N#CC1=C(N)Oc2c(ccc3cccnc23)C1c1ccccc1 (centres undefined),57.8 ± 17%
11,COC(=O)[C@@]12OC[C@]34[C@H]([C@@H](O)[C@@H]1O)[C@@]1(C)CC(=O)C(O)=C(C)[C@@H]1C[C@H]3OC(=O)[C@H](OC(=O)C=C(C)C)[C@@H]24,18.5 ± 3.1%
12,COc1ccc(/C=C/c2cc(O)cc(O[C@@H]3O[C@H](CO)[C@@H](O)[C@H](O)[C@H]3O)c2)cc1O,106 ± 26%
13,CN(C)[C@H]1CCC2[C@@H]3CCC4C[C@@H](NC(=O)NC(Cc5ccccc5)c5nccs5)CC[C@]4(C)C3CC[C@@]21C (some centres undefined),76.9 ± 20%
14,C[C@@H]1C[C@H]2OC(=O)[C@@]3(C)CCC[C@@](C)([C@@H]23)[C@@]1(O)CCc1ccoc1,59.6 ± 12%
15,CCOC(=O)CNC(=O)NC12CC3CC(CC(C3)C1)C2,95.4 ± 18%
16,C[CH2][Ge]([CH2]C)([CH2]C)[O]C(=O)CCC(=O)[O][Ge]([CH2]C)([CH2]C)[CH2]C,110 ± 7.5%
17,CC1(C)CCCC2(C)C3=C(CCC12)C(=O)OC3 (centres undefined),84.4 ± 24%
18,O=C1C(C(O)(C(F)(F)F)C(F)(F)F)CCC1C(O)(C(F)(F)F)C(F)(F)F (centres undefined),104 ± 18%
19,NC(=O)c1c([N+](=O)[O-])cc(C(F)(F)F)cc1[N+](=O)[O-],63.9 ± 13%
20,CCCCCC/C=C\CCCCCCCCCc1cccc(OC)c1O,115 ± 69%

row,Structure (SMILES),cell growth
1,O=[n+]1c2c(n([O-])c3ccccc31)-c1cccc3cccc-2c13,92 ± 21%
2,S=C1Nc2cnc3ccccc3c2SC1c1ccccc1 (centres undefined),9.8 ± 3.9%
3,CC1(C)N=C(N)N=C(N)N1c1ccc(OCCCOc2ccccc2)c(Cl)c1,43.6 ± 13%
4,CN(CO)c1nc(N(C)CO)nc(N(C)CO)n1,83.5 ± 18%
5,CC(C)C1=CC2=CC[C@@H]3[C@](C)(CCC[C@@]3(C)C(=O)O)[C@H]2CC1,114 ± 10%
6,Cn1cnc([N+](=O)[O-])c1Sc1nnc(-c2cccnc2)n1C,151 ± 61%
7,O=[N+]([O-])c1cc(-c2nc(=S)[nH][nH]2)ccc1O,98.5 ± 14%
8,O=[N+]([O-])c1ccccc1S(=O)(=O)c1ccccc1[N+](=O)[O-],77.1 ± 18%
9,CN(C)CCN1C(=O)c2cccc3cc(N)cc(c23)C1=O,60.2 ± 11%
10,O=C1C(Br)=C(Br)C(=O)c2ccccc21,3.3 ± 4%
11,CN1C(Cl)=NS(=O)(=O)c2ccccc21,99.9 ± 12%
12,COc1ccc2cc(CN3CCC(C4CCN(Cc5ccc6cc(OC)ccc6c5)CC4)CC3)ccc2c1,110 ± 24%
13,COc1ccc2cc1Oc1ccc(cc1)CC1c3cc(c(OC)cc3CCN1C)Oc1c(OC)c(OC)cc3c1C(C2)N(C)CC3 (centres undefined),88.5 ± 18%
14,Nc1nc(N)c(-c2cccc(C(F)(F)F)c2)c(Cc2cccc(C(F)(F)F)c2)n1,114 ± 34%
15,COc1ccc2c(c1)C=C([N+](=O)[O-])C(C1OC(C)(C)OC1C1COC(C)(C)O1)O2 (centres undefined),84.6 ± 23%
16,COc1ccccc1/C=C1\Sc2scc(-c3cccc([N+](=O)[O-])c3)[n+]2C1=O,128 ± 18%
17,CCN(CC)CCOc1ccc(C(O)(Cc2ccc(OC)cc2)c2ccccc2)cc1 (centres undefined),118 ± 40%
18,O=C(CCc1ccccc1)On1nnc2ccccc2c1=O,79 ± 18%
19,O=C(CC1(O)C(=O)Nc2c(Cl)cc(Cl)cc21)c1cccc([N+](=O)[O-])c1 (centres undefined),88.1 ± 30%
